The list is not random: actives were taken first. Their share in the collection is about 2.3%.
PLCg1 inh: PLC-gamma1 enzyme inhibitors, primary screen, biochemical, fluorescence, purified enzyme; 1-phosphatidylinositol 4,5-bisphosphate phosphodiesterase gamma-1 (Homo sapiens), P19174; fluorogenic substrate; inhibition, % at 12.2 µM; hit rate 0.84% among 370,000; in the data active means inhibition above about 9.5%
MBD2 inh: inhibitors of MBD2 binding to methylated DNA, primary screen, biochemical, TR-FRET, DNA-binding domain, human; inhibition, % at 4.4 µM; hit rate 0.31% among 370,000; Methyl-CpG-binding domain protein 2 (Homo sapiens), Q9UBB5; MBD2 binding to methylated oligonucleotide; in the data active means inhibition above about 13%
Target sequence (Q9UBB5 whole entry, looked up, the tested form may be a part): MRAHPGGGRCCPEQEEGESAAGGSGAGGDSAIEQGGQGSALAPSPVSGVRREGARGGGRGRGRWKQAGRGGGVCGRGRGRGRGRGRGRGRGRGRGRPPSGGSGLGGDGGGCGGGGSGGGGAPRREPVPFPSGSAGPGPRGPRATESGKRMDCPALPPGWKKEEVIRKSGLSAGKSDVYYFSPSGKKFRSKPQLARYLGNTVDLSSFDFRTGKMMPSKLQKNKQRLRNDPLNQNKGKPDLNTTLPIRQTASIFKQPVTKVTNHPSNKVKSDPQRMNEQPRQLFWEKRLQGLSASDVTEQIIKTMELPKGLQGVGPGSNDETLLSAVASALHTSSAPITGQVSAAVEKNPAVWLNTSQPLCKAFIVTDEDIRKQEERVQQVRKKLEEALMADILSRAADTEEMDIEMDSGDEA
PLC-beta3 inh: human PLC-beta3 inhibitors, primary screen, biochemical, fluorescence | Purified PLC-beta3, fluorogenic substrate | inhibition, % at 12.2 µM | hit rate 0.18% among 370,000; in the data active means inhibition above about 11%
UHRF1 binding: UHRF1 methylated DNA binding inhibitors, primary screen, counter-screen for MBD2 inhibitor project, biochemical, TR-FRET, human UHRF1, single concentration; E3 ubiquitin-protein ligase UHRF1 (Homo sapiens), Q96T88; hit rate 0.75% among 370,000; inhibition, % at 4.4 µM; AID 687016, 2013; UHRF1 binding to methylated oligo; in the data active means inhibition above about 21%;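 further: UHRF1 SRA domain binding a hemimethylated CpG hairpin DNA probe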
LEDGF integ inh: blockers of LEDGF/p75-dependent integrase strand transfer – biochemical, TR-FRET, high throughput, primary screen. TR-FRET IN-LEDGF/p75 DNA integration, Eu/Cy5. inhibition, % at 3.7 µM. hit rate 0.64% among 370,000;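 active means inhibition above the screen-wide mean plus 3 SD, cut at about 13% in these data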;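 further: signal is the Cy5 over europium emission ratio at 671 and 618 nm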
Of the large screens only hits and unclear results are named; the others gave an inactive call.

CN(C(=O)c1cccc(C#N)c1)c1nnc(-c2ccccn2)s1	UHRF1 binding 21.7
COc1cccc(NC(=O)c2cccc(C)c2[N+](=O)[O-])c1	UHRF1 binding 62.5
Cc1ccccc1NC(=O)OC1CCC12CCC(c1ccccc1)CC2 (configuration not stated)	none
CCOC(=O)COc1ccc(C(C)c2ccc(NC(=O)OC(C)(C)C)cc2)cc1 (configuration not stated)	none
COc1ccc(C2(C(=O)Nc3ccc(S(=O)(=O)Nc4nc(C)cc(C)n4)cc3)CCCC2)cc1OC	UHRF1 binding 43
Cn1c(CN2CCOCC2)nnc1SCC(=O)Nc1cccc(C(F)(F)F)c1	none
CC(=O)c1cc(-c2ccc3c(c2)OCO3)c(=O)n2c1CCC2	none
O[C@H](COc1cc(F)cc(F)c1)CN1CCC(C(O)(c2ccccc2)c2ccccc2)CC1	none
NS(=O)(=O)c1ccc(-c2ccc(/C=N/NC(=O)c3ccc([N+](=O)[O-])cc3)o2)cc1	none
CC(=O)Nc1ccc(NC(=O)CSc2cn(CC(=O)N3CCOCC3)c3ccccc23)cc1	none
COc1ccc(-c2nc3c(Cl)cc(C(F)(F)F)cn3c2Cc2cccc(F)c2)cc1OC	UHRF1 binding 25
Cc1cc(S(=O)(=O)N2CCCC(N(C)CCc3ccccn3)C2)c(C)cc1Cl (configuration not stated)	UHRF1 binding 23.5
C=CCNC(=O)CSc1nc2c(c(=O)[nH]1)CCCC2	none
O=C(C1CCN(S(=O)(=O)c2cnc[nH]2)CC1)N1CCc2ccccc2C1	UHRF1 binding 30
O=[N+]([O-])c1ccc(/C=C/c2ccncc2)cc1	none
O=C(Cn1ncc2c1-c1ccccc1OC2)N1CCN(Cc2ccccc2)CC1	UHRF1 binding 27.2
CSCCC(NC(=O)c1ccccc1)C(=O)OCC(=O)NCc1ccco1 (configuration not stated)	UHRF1 binding 27
CC1=C(C(=O)N(C)C)CC(CC(=O)NCCc2ccccn2)C(=O)N1CCCN1CCCC1=O (configuration not stated)	UHRF1 binding 25
COc1cc(NCCCCCCN)c2ncccc2c1OC	LEDGF integ inh 40
CC(C)[C@H](NC(=O)OC(C)(C)C)C(=O)N1CCC(Oc2cccnc2)CC1	none
COCCCN(C(=O)c1cc(-c2ccco2)nc2ccccc12)c1c(N)n(Cc2ccccc2)c(=O)[nH]c1=O	UHRF1 binding 23.1, LEDGF integ inh 35.5
C#CCN(C[C@@H]1[C@@H](OC(=O)NCc2ccc(OC)c(OC)c2)[C@@H](OC(=O)NCc2ccc(OC)c(OC)c2)Cn2c(=O)ccc(=O)n21)S(=O)(=O)c1ccc(C)cc1	none
CCCS(=O)(=O)N1CCN(S(=O)(=O)c2ccccc2[N+](=O)[O-])CC1	none
COP(=O)(CC(=O)OC(C)(C)C)C(CC(C)C)NC(=O)OCc1ccccc1 (configuration not stated)	none
CCOc1ccc(N(CC(=O)NC2CCC(C)CC2)S(=O)(=O)c2c(C)noc2C)cc1 (configuration not stated)	none
CC1(c2ccc(O)cc2)NC(=O)N(c2ccccc2)N1 (configuration not stated)	UHRF1 binding 24.0
COc1cc2c(cc1OC)C(SC)=NC1(CCCC1)C2	UHRF1 binding 27
CCN(C(=O)COC(=O)c1cc([N+](=O)[O-])ccc1N1CCOCC1)C1CCCCC1	UHRF1 binding 26
CCc1ccc(OCC(=O)NC(=S)Nc2ccc(C(C)=O)cc2)c(Br)c1	UHRF1 binding 24
O=[N+]([O-])c1ccc2nc(CNc3nc(N4CCOCC4)nc4c3ncn4-c3ccsc3)[nH]c2c1	none
Cc1c(NC(=O)C2CCCN(S(=O)(=O)c3ccc(Cl)s3)C2)c(=O)n(-c2ccccc2)n1C (configuration not stated)	none
O=C(Nc1nc(-c2ccco2)c(-c2ccco2)s1)c1c(F)cccc1Cl	LEDGF integ inh 48
CCn1c(=O)cc(SCC(=O)NCCCN2CCC(C)CC2)c2ccccc21	none
CCOc1ccc(-n2c(SCC(=O)Nc3cccc4ccccc34)nnc2-c2cccs2)cc1	none
CNC(=O)COC(=O)c1cc(-c2ccco2)nc2ccccc12	LEDGF integ inh 16.1
O=C(COC(=O)/C=C/c1ccco1)Nc1ccccc1	none
CN1CCN(S(=O)(=O)c2cccc(C(=O)N3CCN(c4ccccc4)CC3)c2)CC1	UHRF1 binding 49
CCCCCNC(=O)C(c1ccc(C(F)(F)F)cc1)n1c(=O)c(-c2ccco2)nc2ccccc21 (configuration not stated)	UHRF1 binding 21
O=C(c1ccc(Cl)c(Cl)c1)N1CCN(c2ccnc3cc(Cl)ccc23)CC1	none
O=C(NCc1cccnc1)C(=O)Nc1ccc([N+](=O)[O-])cc1	UHRF1 binding 21.9
O=C(CN1CCc2onc(-c3ccc(-n4cc(C5=CCCCC5)nn4)cc3)c2C1=O)N1CCOCC1	none
Cc1oc(-c2ccc(Cl)cc2)cc1-c1nn2c(-c3ccoc3C)nnc2s1	UHRF1 binding 23, LEDGF integ inh 29
COc1ccc(-c2nc3cc([N+](=O)[O-])ccc3o2)cc1	UHRF1 binding 21
Cc1cc(C(=O)O[C@H]2CCC[C@]3(C(=O)N(Cc4ccccc4)c4ccccc43)[C@H]2NC(=O)CCc2ccccc2)no1	none
Cc1ccc(NC(=O)COC(=O)c2ccc3ncsc3c2)c(C)c1	UHRF1 binding 22
CCOc1ccc(-n2ccnc(SCC(=O)NCCc3ccccc3)c2=O)cc1	none
Cc1ccc(S(=O)(=O)N(CC(=O)NCCC2=CCCCC2)Cc2ccccc2)cc1	UHRF1 binding 28
O=C(c1cccc2ccccc12)N1CCC(N2CCN(c3ccccc3)CC2)CC1	PLCg1 inh 14.6
COc1ccc(C(=O)Cn2nnc(-c3ccccc3-n3cnnn3)n2)cc1	UHRF1 binding 34.3
Cc1cccc2c(N=NC(=O)C(C)n3cnc4ccccc4c3=O)c(O)[nH]c12 (configuration not stated)	none
CN(Cc1ccccc1)S(=O)(=O)c1cccc(C(=O)OCc2ccc(C(F)(F)F)cc2)c1	none
Cc1cc(C(=O)OCCCN(C)C2CN(Cc3cn(Cc4ccccc4C(F)(F)F)nn3)S(=O)(=O)C2)no1 (configuration not stated)	none
Cc1ccc(-c2nc3c4ccccc4ccn3c2Cc2ccccc2)cc1	UHRF1 binding 21.2
